# TDP1 cell noCPT: qHTS for Inhibitors of human tyrosyl-DNA phosphodiesterase 1 (TDP1): qHTS in cells in absence of CPT | DT40 Tdp1-/- hTDP1 cells, no CPT, ATP luminescence, 48 h | Potency, µM (top dose mostly 46.2 µM), actives largely listed as inhibitors | 420,000 tested, 15% active | AID 686978, 2013; also: nearly all actives have a fitted effect of over 55% in size
#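 Readout: luminescence from CellTiter-Glo after 30 min in the dark at RT. Cells: DT40 Tdp1-/- with stable hTDP1, 400/well. Exposure: compounds alone, ≥48 hr, 37 °C.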
# IL-1B inflam inh: inhibitors of inflammasome signaling (IL-1 beta secretion) | THP-1 LPS/ATP IL-1B secretion, AlphaLISA, 16 h; stronger effect = lower value | activity change, % at 57.5 µM | 360,000 tested, 4.7% active | AID 743279; in the data active = activity change below about -50%; inconclusive = mostly about -30% to -49%
#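 Secreted IL-1B measured by AlphaLISA bead assay after 16 h compound exposure of THP-1 cells; compounds (final up to 57.5 uM) added 1 h before LPS (250 ng/mL) and ATP (1.25 mM) stimulation; lower signal means less secretion.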
# CtBP-E1A blk: blocks the CtBP interaction with E1A; AlphaScreen GST-E1A/His-CtBP binding, 1536-well; stronger effect = lower value; activity change, % (no concentration beside the values); 340,000 tested, 0.49% active; in the data active = activity change below about -65%; inconclusive = mostly about -30% to -63%
#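 Protein mix (5X: 125 nM each GST-E1A, His-CtBP) was incubated with pinned compound 2 h at 37 deg C in dark, in 50 mM Tris pH 8.0 buffer with 300 mM NaCl. Glutathione donor and nickel acceptor beads followed; AlphaScreen signal read after 1 h.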
# Six1-Eya2 blk: Six1/Eya2 interaction inhibition; Q15475+O00167; AlphaScreen GST-Six1/His-Eya2 binding, biochemical; stronger effect = lower value; activity change, % (concentration not given with the values); 360,000 tested, 0.56% active; AID 651725; in the data active = activity change below about -65%; inconclusive = mostly about -30% to -63%
#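 Compounds are tested against tagged Six1 and Eya2 proteins bridged by glutathione donor and nickel acceptor beads; after a one-hour incubation at 37 °C without light, AlphaScreen emission is recorded.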
# DT40 TDP1 CPT: DT40-hTDP1 cell growth loss with CPT | AID 686979 | Potency, µM (doses to about 46.2 µM), hits mostly inhibitors | 420,000 tested, 12% active | chicken DT40 Tdp1-/-;hTDP1 cells + 20 nM CPT, ATP luminescence, 48 h; also: nearly all actives have a fitted effect of over 55% in size
#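 Chicken DT40 Tdp1-/- cells stably complemented with human TDP1 were seeded at 400 cells/well in medium containing 20 nM camptothecin, exposed to pin-transferred compounds, and grown at 37 °C for at least 48 hr. Viability was read as ATP luminescence.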
# TDP1 block: blocks human tyrosyl-DNA phosphodiesterase 1; Q9NUW8; recombinant TDP1, AlphaScreen DNA substrate cleavage; Potency, µM (series often up to 130 µM), hits mostly inhibitors; 350,000 tested, 0.28% active; AID 485290; also: nearly all actives have a fitted effect of over 40% in size
# Target sequence (Q9NUW8 whole entry, looked up): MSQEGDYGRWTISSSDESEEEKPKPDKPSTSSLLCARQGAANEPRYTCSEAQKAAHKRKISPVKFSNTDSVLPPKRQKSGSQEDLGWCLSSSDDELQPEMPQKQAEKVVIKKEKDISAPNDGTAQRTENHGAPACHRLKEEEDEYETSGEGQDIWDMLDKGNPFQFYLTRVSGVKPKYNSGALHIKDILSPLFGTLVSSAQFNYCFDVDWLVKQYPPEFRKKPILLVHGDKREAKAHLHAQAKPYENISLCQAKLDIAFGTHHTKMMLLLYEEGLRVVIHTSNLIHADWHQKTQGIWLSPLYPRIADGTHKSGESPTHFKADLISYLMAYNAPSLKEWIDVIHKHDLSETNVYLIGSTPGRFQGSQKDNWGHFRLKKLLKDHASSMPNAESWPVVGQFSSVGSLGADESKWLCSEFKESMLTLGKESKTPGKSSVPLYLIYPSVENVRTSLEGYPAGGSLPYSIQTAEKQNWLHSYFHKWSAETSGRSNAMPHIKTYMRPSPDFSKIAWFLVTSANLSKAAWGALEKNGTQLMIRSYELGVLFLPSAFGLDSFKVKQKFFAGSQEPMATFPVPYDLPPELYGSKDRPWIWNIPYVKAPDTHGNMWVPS
#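 E. coli-derived human Tdp1, 1 nM final. Cpd preinc 15 min RT; substrate 15 nM final, 5 min RT; AS bead mix 10 ug/ml final, 10 min RT. Signal loss = tyrosine-FITC cleavage. No-enzyme wells = max signal.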
# Hits are given with their value; . = inactive; ? = inconclusive; / = not tested or not shown. In the library only some 18% were active in any assay of this set; here they are far more common. Unless noted, calls follow the shape of the dose curve; as a rule, active = well fitted curve in the direction sought with a large enough effect; inconclusive = small, poorly fitted or top-dose-only effect, or another doubt; inactive = no such curve, though single readings can be large; an effect the other way counts as inactive or inconclusive.
SMILES,TDP1 cell noCPT,IL-1B inflam inh,CtBP-E1A blk,Six1-Eya2 blk,DT40 TDP1 CPT,TDP1 block
COc1cc(CNn2c(C)n[nH]c2=S)cc(Br)c1OCc1ccc(F)cc1,.,.,.,.,.,.
Cc1ccc(-c2nc(SCC(=O)Nc3cc(C)on3)c3c(=O)n(C)c(=O)n(C)c3n2)cc1,14.6µM,.,.,.,11.6µM,.
Cc1ccc(NC(=O)CN2CCN(Cc3ccccc3)CC2)cc1Cl,29.1µM,.,.,.,.,/
CCCN1C(=O)/C(=C\C=C2/C=CN(CC)c3ccccc32)SC1=S,10.3µM,.,.,.,?,.
CCOC(=O)c1c(C)[nH]c(C(=O)COC(=O)C(C)Oc2ccc(Cl)cc2Cl)c1C (configuration not stated),?,.,.,.,.,.
CCn1c(N2CCN(Cc3ccc([N+](=O)[O-])cc3)CC2)nc2ccccc21,21µM,.,/,.,?,.
COc1ccc(N2CCN(C(=O)c3ccc(CS(=O)(=O)c4ccccc4C)o3)CC2)cc1,?,.,.,.,?,/
CC(C)C[C@H]1CN=C(Nc2ccccc2)N1CCCC1CCCC1,5.2µM,-63,.,.,15µM,/
CCOc1cc(N2CCOCC2)c(OCC)cc1NC(=O)COC(=O)[C@@H]1CCCN1S(=O)(=O)c1ccccc1F,?,.,.,.,?,.
O=C(NCC1CCCO1)c1cc(S(=O)(=O)N2CCCCC2)ccc1Cl (configuration not stated),.,.,/,.,.,.
COC(=O)C(C)n1nnc2sc(-c3ccccc3)cc2c1=O (configuration not stated),18.4µM,.,.,.,?,.
O=c1oc2ccccc2cc1-c1csc(Cc2nc(-c3ccc(Br)cc3)cs2)n1,16µM,.,.,.,?,.
CC(C)C(NC(=O)c1ccccc1)C(=O)OCn1nnc2ccccc2c1=O (configuration not stated),.,.,.,.,.,.
O=[N+]([O-])c1cc(C(F)(F)F)ccc1NCCCCNS(=O)(=O)c1ccc(Cl)cc1,14.6µM,-56.2,.,.,13µM,.
CC(=O)c1ccc(CCCCCCCCCC(=O)O)s1,.,.,.,.,.,.
Cc1ccc(S(N)(=O)=O)cc1NC(=O)c1ccc2c3c(cccc13)CC2,?,.,/,.,.,/
CCNC(=S)N(CCc1c(C)[nH]c2ccc(Cl)cc12)Cc1cccnc1,?,-87,.,.,?,/
CN(Cc1nc2ccccc2c(=O)[nH]1)c1ccccc1,.,.,.,.,?,.
O=C(NNC(=O)c1ccc(Cl)cc1Cl)c1ccc2ccccc2c1,.,.,.,.,.,/
COc1ccc(-n2c(NNC(C)=O)nc3sc4c(c3c2=O)CCCC4)cc1,4.1µM,.,/,.,3.3µM,/
COc1cccc(C=C(C#N)C(=O)c2ccccc2)c1,.,.,.,.,.,/
CCn1c(SCC(=O)Nc2ccccc2C)nc2nc3c(cc2c1=O)COC(C)(C)C3,10µM,?,/,.,?,.
COc1ccc(C(=O)CSc2nnc(CN3CCCCC3)n2-c2ccc(Cl)cc2)cc1OC,21µM,.,.,.,?,.
CCOC(=O)n1c(=O)n(C)c2ccc(Br)cc21,?,.,.,.,.,.
CC(NC(=O)c1ccco1)C(c1cccs1)N1CCN(c2ccc(F)cc2)CC1 (configuration not stated),23µM,-72,.,.,18µM,.
SMILES,TDP1 cell noCPT,IL-1B inflam inh,CtBP-E1A blk,Six1-Eya2 blk,DT40 TDP1 CPT,TDP1 block
Cc1ccc(C)c(-n2cc(CNCCc3cnccn3)c(-c3ccccc3)n2)c1,?,?,/,.,?,/
CS(=O)(=O)Nc1cccc(NC(=O)c2cccc3c(-c4ccc(F)c(F)c4)coc23)c1,?,?,.,.,14.6µM,/
Cc1cn(C)c(CC(=O)N2CCN(c3cccc(C(F)(F)F)c3)CC2)c1C(=O)O,?,/,/,/,13µM,.
CCOCCCn1c(SCC(=O)NCc2ccccc2)nc2c(sc3ccccc32)c1=O,?,/,/,/,.,.
COc1ccc(CC(=O)NNc2ncnc3c2cnn3Cc2ccccc2)cc1OC,.,.,.,.,.,.
COc1ccccc1C(=O)NCCC(=O)N1CCN(c2cccc(C(F)(F)F)c2)CC1,?,.,.,.,16.4µM,/
COc1cc(/C=N/Nc2nc3ccccc3o2)cc(OC)c1O,.,.,.,.,?,.

# Source: PubChem (National Center for Advancing Translational Sciences (NCATS))
